# RORgamma inh = qHTS for inhibitors of ROR gamma transcriptional activity; Nuclear receptor ROR-gamma (Mus musculus), P51450; Drosophila S2 Gal4-RORgamma UAS-luciferase reporter, 20 h; Potency, µM (doses to about 53.6 µM), for inactives: at the top dose activity change, negative = inhibition, usual class: inhibitors; actives 5.4% (n = 310,000); AID 2551, 2010; also: potency is read from the fitted curve at half-maximal effect; nearly all actives have a fitted effect of over 60% in size
#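 In this cell-based reporter format, copper sulfate (700 uM final) drives Gal4–ROR gamma fusion expression from a metallothionein promoter in Drosophila Schneider cells; compounds preincubated 1 hr, reporter read after 20 hr at ambient temperature.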
# GALK inhibitor = qHTS Assay for Inhibitors of Human Galactokinase (GALK); Purified GALK, Kinase-Glo residual ATP luminescence; Potency, µM (top dose mostly 57.5 µM), without a hit: at the top dose activity change, negative = inhibition, hits mostly inhibitors; actives 0.007% (n = 270,000); AID 1868, 2009; also: potency is read from the fitted curve at half-maximal effect
# Target sequence (P51570 whole entry, looked up): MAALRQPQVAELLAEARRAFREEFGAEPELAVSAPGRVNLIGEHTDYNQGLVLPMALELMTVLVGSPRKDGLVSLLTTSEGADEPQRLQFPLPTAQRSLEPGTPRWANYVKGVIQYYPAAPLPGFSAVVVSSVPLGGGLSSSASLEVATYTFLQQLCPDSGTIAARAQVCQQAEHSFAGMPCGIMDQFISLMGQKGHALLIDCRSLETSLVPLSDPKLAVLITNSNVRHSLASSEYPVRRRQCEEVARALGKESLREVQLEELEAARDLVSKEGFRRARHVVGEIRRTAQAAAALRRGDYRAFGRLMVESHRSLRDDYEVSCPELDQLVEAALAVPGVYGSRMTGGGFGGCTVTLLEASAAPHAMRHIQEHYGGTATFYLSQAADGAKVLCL
#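 GALK at 5 nM final was combined with compound, 35 uM ATP and 100 uM galactose in HEPES pH8.0 with MgCl2 and DTT. The reaction ran one hour at room temperature before luminescent ATP detection.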
# TrxR1 substrate = qHTS Assay for Substrates of Mammalian Selenoprotein Thioredoxin Reductase 1 (TrxR1): qHTS; Thioredoxin reductase 1, cytoplasmic (Rattus norvegicus), O89049; purified TrxR1 substrate turnover, NADPH consumption readout; Potency, µM (top dose mostly 114 µM), for the others: at the highest dose activity change, negative = substrate turnover; actives 0.01% (n = 390,000); AID 588456, 2011; also: potency is read from the fitted curve at half-maximal effect; nearly all actives have a fitted effect of over 50% in size
#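 Rat TrxR1, dispensed at 90 nM, was prereduced with 400 uM NADPH (final) for 5 min at ~22 deg C, then incubated with compound 15 min before 400 uM selenite. A first-read NADPH fluorescence drop versus no-compound background flagged substrates.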
# TrxR1 inh = qHTS Assay for Inhibitors of Mammalian Selenoprotein Thioredoxin Reductase 1 (TrxR1): qHTS | Potency, µM (doses to about 114 µM), without a hit: at the top dose activity change, negative = inhibition, hits mostly inhibitors | actives 1% (n = 390,000) | AID 588453, 2011 | recombinant rTrxR1, NADPH fluorescence consumption, selenite substrate; also: potency is read from the fitted curve at half-maximal effect; nearly all actives have a fitted effect of over 65% in size
#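 Rat TrxR1 (90 nM in the dispensed reagent) was pre-reduced with 400 uM NADPH for 5 min at room temperature, then incubated with compound for 15 min. After 400 uM selenite was added, NADPH fluorescence (Ex 340/Em 450 nm) was followed for 8 min.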
# Coupling enz = qHTS Assay for Inhibitors of Fructose-1,6-bisphosphate Aldolase from Giardia Lamblia: Coupling assay counterscreen | coupling enzyme system counterscreen, AmpLite Red fluorescence | activity change, negative = inhibition, % at 58.2 µM, hits read low | actives 0.67% (n = 290,000) | AID 2472, 2010; in the data active = activity change below about -30%
#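 Compounds tested against the coupling enzymes alone at 57.5 uM final; readout was AmpLite Red fluorescence (525/598 nm) after 20 min at RT.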
# Gal4-VP16 FLuc = VP16 counterscreen qHTS for inhibitors of ROR gamma transcriptional activity; Drosophila S2 Gal4-VP16 UAS-luciferase, luminescence, 20 h; actives 3.5% (n = 310,000); AID 2546, 2010; Potency, µM (titrated, usually from 53.6 µM), without a hit: at the top dose activity, negative = inhibition, most hits filed as inhibitors;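 also: Gal4-VP16 expression switched on by copper sulfate through the metallothionein promoter; potency is read from the fitted curve at half-maximal effect; nearly all actives have a fitted effect of over 50% in size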
# An asterisk follows results filed as active; ? = inconclusive; nt = no result shown; [ ] = dose if it differs, or a comment. Rows were chosen to be rich in hits. Some 5.9% of all compounds tested hit in one or more screens of this group. Unless noted, calls follow the shape of the dose curve; as a rule, active = well fitted curve in the direction sought with a large enough effect; inconclusive = small, poorly fitted or top-dose-only effect, or another doubt; inactive = no such curve, though single readings can be large; an effect the other way counts as inactive or inconclusive. % is scaled to controls: 0 for no effect and ±100 for the full control effect.
SMILES,RORgamma inh,GALK inhibitor,TrxR1 substrate,TrxR1 inh,Coupling enz,Gal4-VP16 FLuc
Cc1cc(C(=O)OCC(=O)Nc2cccc([N+](=O)[O-])c2)c(C)o1,nt,nt,-1%,-1%,nt,nt
Cc1ccc(C)c(NC(=O)CCN2C(=O)c3ccccc3Sc3ncccc32)c1,nt,nt,5%,50µM*,nt,nt
Cc1nn(-c2ccccc2)c(C)c1/C=N/Nc1nc2ccccc2[nH]1,5%,2%,-8%[57.1 µM],-11%[57.1 µM],0,-2%
CC(C)(C)c1ccc(S(=O)(=O)N2CCCCC2C(=O)NCc2ccccn2)cc1 (configuration not stated),?,0%,9%[57.1 µM],21%[57.1 µM],-4,2.5µM*
Oc1ccccc1C=NN=Cc1c(O)ccc2ccccc12,nt,nt,14%[57.1 µM],1%[11.4 µM],nt,nt
O=C(Nc1ccc([N+](=O)[O-])cc1)Nc1nc(-c2ccc(Cl)s2)cs1,4µM*,-3%,-20%,-13%,0,0.89µM*
c1ccc(-c2ccccc2-c2nc(-c3ccncc3)no2)cc1,8.9µM*,-1%,8%[57.1 µM],0%,-5,?
COc1ccc(-c2nc3ccccc3[nH]2)cc1,7.9µM*,7%,30%,20%,-10,8.9µM*
CCN(Cc1ccncc1)C(=O)CSc1ccc2ccccc2c1,14%,11%,9%,38%,2,3%
CCOc1cccc(-c2c(C(=O)N/N=C/c3ccc(C)o3)nnn2-c2nonc2N)c1,10µM*,-3%,-5%,-11%,nt,?
COc1ccc2nc(-c3ccccc3)cc(OC)c2c1,?,0%,6%[57.1 µM],2%[57.1 µM],-2,?
O=C(NCc1ccccn1)c1ccc(/C=N/O)nc1,-7%,1%,11%[57.1 µM],10%[57.1 µM],0,-10%
COc1ccc(/C=C/C(=O)NC(=S)N2CCN(c3ccccn3)CC2)cc1,2.5µM*,-1%,-4%,16%,-1,13µM*
CCC(=O)NC(c1ccco1)c1cc(Cl)c2ccccc2c1O (configuration not stated),nt,nt,3%[57.1 µM],31%[57.1 µM],nt,nt
C/C(CC(=O)Nc1cccc(Cl)c1Cl)=N\NC(=O)c1ccccc1N,13µM*,-4%,38%[57.1 µM],-19%[57.1 µM],-3,-83%
CC(C)c1ccc(NC(=O)C2CCC(CNS(=O)(=O)c3ccc4c(c3)CCCC(=O)N4)CC2)cc1 (configuration not stated),nt,nt,0%[57.1 µM],4%[57.1 µM],nt,nt
Cc1ccccc1CC1(CO)CCCN(Cc2ccccc2Cl)C1 (configuration not stated),-17%,-2%,-5%,10%[57.1 µM],0,-3%
CCC(C(=O)NC1CCCCCC1)c1ccccc1 (configuration not stated),nt,nt,8%,30%,nt,nt
COCC(=O)N/N=C\c1ccc(OC/C=C/c2ccccc2)c(OC)c1,13µM*,4%,13%,-6%,0,?
S=c1[nH]nc(-c2cccnc2)n1/N=C/c1ccccc1,?,1%,8%[57.1 µM],-16%[57.1 µM],6,-9%
S=C(Nc1cccc(Cl)c1)N1CCN(c2ccccn2)CC1,11µM*,6%,0%,17%,-3,13µM*
COc1cc(C)ccc1OC(C)C(=O)Nc1ccc(N2CCCCC2)cc1 (configuration not stated),nt,nt,-3%,3%,nt,nt
C=CCn1c(-c2ccccc2)nc(=S)c2c1CCCC2,-26%,-1%,7%[57.1 µM],13%[11.4 µM],1,-5%
CCCOc1ccc(-c2nnc(-c3cccs3)o2)cc1,5µM*,-3%,36%[57.1 µM],46%[57.1 µM],0,?
COC(=O)COc1ccc2oc(-c3ccc(OC)cc3)cc(=O)c2c1,nt,nt,7%,7%,nt,nt
Cc1cc(N/N=C/c2ccc([N+](=O)[O-])o2)nc2ccccc12,11µM*,10%,-5%[57.1 µM],9%[57.1 µM],1,?

# Screening data (PubChem BioAssay)
